Assay results reported in PubChem BioAssay AID1159580 (chemical genetic matrix, 2015).
The campaign covered roughly 5,500 compounds. About 2,000 (36%) were called active. Inconclusive results (about 18%) are left out. Rule as the data show it: active = normalized growth mostly below about 0.91 (no sharp cut-off); inconclusive = no clear call, values can overlap the other calls; inactive = mostly above about 0.92. The list shows a part of the results.

Test: chemical genetic growth profiling, strain panel (AID 1159580);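 also: tested at 20 µM; growth read once vehicle control cultures reached saturation at 30 °C; 1 = growth at the plate median or of vehicle wells; lower values mean less growth of the strain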
Settings: S. cerevisiae deletion strains, growth OD

Measured: normalized growth

O=C1c2ccccc2C(=O)c2sccc21
active: locus YAR019C, strain CDC15, hits give low values 0.556 | locus YBL105C, strain PKC1, hits give low values 0.778 | locus YBR135W, strain CKS1, hits give low values 0.716 | locus YBR136W, strain MEC1, hits give low values 0.718 | locus YBR160W, strain CDC28, hits give low values 0.75 | locus YDL017W, strain CDC7, hits give low values 0.72 | locus YDL028C, strain MPS1, hits give low values 0.749 | locus YDL101C, strain DUN1, hits give low values 0.466 | locus YDL108W, strain KIN28, hits give low values 0.752 | locus YDL132W, strain cdc53, hits give low values 0.674 | locus YDL214C, strain PRR2, hits give low values 0.233 | locus YDR052C, strain DBF4, hits give low values 0.646 | locus YDR054C, strain cdc34, hits give low values 0.556 | locus YDR226W, strain ADK1, hits give low values 0.751 | locus YDR477W, strain SNF1, hits give low values 0.209 | locus YER123W, strain YCK3, hits give low values 0.183 | locus YER133W, strain GLC7, hits give low values 0.225 | locus YFL009W, strain cdc4, hits give low values 0.59 | locus YFL029C, strain CAK1, hits give low values 0.4 | locus YFR003C, strain YPI1, hits give low values 0.694 | locus YFR019W, strain FAB1, hits give low values 0.171 | locus YFR028C, strain CDC14, hits give low values 0.649 | locus YGR040W, strain KSS1, hits give low values 0.182 | locus YGR052W, strain FMP48, hits give low values 0.156 | locus YGR092W, strain DBF2, hits give low values 0.152 | locus YHR030C, strain SLT2, hits give low values 0.157 | locus YHR079C, strain IRE1, hits give low values 0.211 | locus YHR082C, strain KSP1, hits give low values 0.204 | locus YHR205W, strain SCH9, hits give low values 0.124 | locus YIL147C, strain SLN1, hits give low values 0.669 | locus YJL095W, strain BCK1, hits give low values 0.154 | locus YJL128C, strain PBS2, hits give low values 0.595 | locus YJL157C, strain FAR1, hits give low values 0.227 | locus YJR016C, strain ILV3, hits give low values 0.483 | locus YJR066W, strain TOR1 (second series), hits give low values 0.147 | locus YJR066W, strain TOR1, hits give low values 0.15 | locus YKL048C, strain ELM1, hits give low values 0.33 | locus YKL067W, strain YNK1, hits give low values 0.272 | locus YKL101W, strain HSL1, hits give low values 0.209 | locus YKL193C, strain SDS22, hits give low values 0.498 | locus YKL203C, strain TOR2, hits give low values 0.158 | locus YLR113W, strain HOG1, hits give low values 0.303 | locus YLR133W, strain CKI1, hits give low values 0.196 | locus YLR403W, strain SFP1, hits give low values 0.154 | locus YML070W, strain DAK1, hits give low values 0.214 | locus YMR001C, strain CDC5, hits give low values 0.614 | locus YMR205C, strain PFK2 (second series), hits give low values 0.236 | locus YMR277W, strain FCP1, hits give low values 0.46 | locus YNL006W, strain LST8, hits give low values 0.593 | locus YNL020C, strain ARK1, hits give low values 0.183 | locus YNL161W, strain CBK1, hits give low values 0.636 | locus YNL183C, strain NPR1, hits give low values 0.161 | locus YNL207W, strain RIO2, hits give low values 0.473 | locus YNL222W, strain SSU72, hits give low values 0.634 | locus YNL307C, strain MCK1 (second series), hits give low values 0.16 | locus YOL078W, strain AVO1, hits give low values 0.511 | locus YOL136C, strain PFK27, hits give low values 0.192 | locus YOR061W, strain CKA2, hits give low values 0.244 | locus YOR119C, strain RIO1, hits give low values 0.221 | locus YOR231W, strain MKK1, hits give low values 0.206 | locus YOR329C, strain SCD5, hits give low values 0.579 | locus YPL031C, strain PHO85, hits give low values 0.184 | locus YPL153C, strain RAD53, hits give low values 0.207 | locus YPL204W, strain HRR25, hits give low values 0.198 | locus YPL209C, strain IPL1, hits give low values 0.684 | locus YPL256C, strain CLN2, hits give low values 0.223 | locus YPR025C, strain CCL1, hits give low values 0.705 | locus YPR106W, strain ISR1, hits give low values 0.601 | locus YPR111W, strain DBF20, hits give low values 0.691 | strain NNK1, hits give low values 0.305 | strain TSCII, hits give low values 0.527
